Our source for the growth inhibition values is PubChem BioAssay (NCI).

Test [1] in a line: NCI Yeast Anticancer Drug Screen. Data for the rad50 strain (AID 155).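 Note: 0% = growth of vehicle-only cultures of the same strain.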 The following applies: S. cerevisiae rad50 strain growth inhibition, active compounds read high; at 50.0 µM unless noted. In short, it runs like this:
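A DNA repair-deficient yeast mutant serves as the test organism; compound-induced growth inhibition is calculated against vehicle-treated cells.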

The nature of test [2]: NCI Yeast Anticancer Drug Screen. Data for the mec2-1 strain (AID 157). The following applies: S. cerevisiae mec2-1 strain, active compounds read high; at 50.0 µM unless noted. In short, it runs like this: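 Strain: mec2-1 (DNA repair/cell cycle alteration). Compound exposure, then growth measured; inhibition expressed relative to vehicle.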
The nature of test [3]: NCI Yeast Anticancer Drug Screen. Data for the sgs1 mgt1 strain (AID 161).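 Note: 0% = growth of cultures given vehicle only.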 The following applies: S. cerevisiae sgs1 mgt1 strain, active compounds read high; at 50.0 µM unless noted. The method in brief:
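Mutant yeast exposed to compound; growth scored against vehicle-only wells.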

Test [4] can be described thus: NCI Yeast Anticancer Drug Screen. Data for the cln2 rad14 strain (AID 165).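 Note: 0% = growth equal to vehicle treated cultures.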 The note with it: S. cerevisiae cln2 rad14 strain, active compounds read high; at 50.0 µM unless noted. In short, it runs like this: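 Compounds are applied to the cln2 rad14 yeast strain, and growth is then compared with that of vehicle-treated cultures to give inhibition.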
Test [5] in a line: NCI Yeast Anticancer Drug Screen. Data for the bub3 strain (AID 167). The following applies: S. cerevisiae bub3 mutant strain, active compounds read high; at 50.0 µM unless noted. In short, it runs like this:
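Inhibition values come from growth of compound-treated mutant yeast normalised to vehicle-treated controls.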

A short description of test [6]: NCI Yeast Anticancer Drug Screen. Data for the mlh1 rad18 strain (AID 175). The following applies: S. cerevisiae mlh1 rad18 strain growth inhibition, active compounds read high; at 50.0 µM unless noted. The method in brief:
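Read-out is yeast growth inhibition, calculated against vehicle-only controls. The compound was applied to a strain engineered with DNA damage repair alterations.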

Molecules are shown by their SMILES. Where “and” joins values, the source holds several entries; their conditions need not be identical. Equal values may be shown once. Compounds without any hit were thinned out: in the full panel of roughly 79,000, 15% have a hit. Values without a mark were called inactive. Calls of active or inactive are those of the source. Cut-off read from the data, not from the text of the source: active = growth inhibition above about 70%; inactive = the rest.

In the case of `C[n+]1ccc2ccccc2c1`, the growth inhibition in test [1] was 6.9% and -7.2%; in test [2], 0.55% and 5.3%; in test [3], 21.2% and 1.15%; in test [4] it was -36.8% and -2.25%; in test [5], 3.05% and -6.5%; in test [6], 9.6% and 10.4%.

As to `CCN(CCO)c1cccc(C)c1`, the growth inhibition was -12.2% in test [1]; -19.1% in test [2]; -12.5% in test [3]; 1.6% in test [4]; -17.4% in test [5]; -7.2% in test [6].

Turning to `Cc1cc(C)cc(N(C2=NCCS2)C2=NCCS2)c1`, the growth inhibition in test [1] is 5%; in test [2] it was -4.55%; in test [3] it was -2.35%; in test [4] it was 0.45%; in test [5] it was 21.9%; in test [6], 4.9%.

As for `O=C(C[n+]1csc2ccccc21)c1ccccc1`, the growth inhibition was 9% in test [1]; 15.3% in test [2]; 17.1% in test [3]; 20.4% in test [4]; 30.4% in test [5]; 3.8% in test [6].

`CCO/C=C(\C)CC1([N+](=O)[O-])C(=O)c2ccccc2C1=O`: the growth inhibition was 7.95% in test [1]; -4.75% in test [2]; 16.1% in test [3]; -3.75% in test [4]; 11.5% in test [5]; 15.8% in test [6].

For `O=NNc1ccc(S(=O)(=O)c2ccc3ccccc3c2)cn1`, the growth inhibition in test [1] is 31.7%; in test [2], 12.8%; in test [3], -24.9%; in test [4], -8.95%; in test [5], -25.6%; in test [6] it was -88.5%.

`CC(=O)NC1=NC(=O)/C(=C/c2ccc3c(c2)OCO3)N1C`: the growth inhibition in test [1] is 4.7%; in test [2], 2.85%; in test [3] it was -3.3%; in test [4], 3%; in test [5], 5.5%; in test [6] it was 10.9%.

For the compound `OC1COC(CCl)OC1C1OC(CCl)OCC1O` (stereo unspecified), the growth inhibition in test [1] was 10.2%; in test [2], 23.6%; in test [3], 17.9%; in test [4], 6.3%; in test [5], 19.4%; in test [6], 25.9%.

With `NC(N)=NC(N)=Nc1cc(Cl)c(Cl)cc1Cl`, the growth inhibition in test [1] is 98.2% (active); in test [2], 99.5% (active); in test [3], 99.3% (active); in test [4], 98.8% (active); in test [5], 99.2% (active); in test [6] it was 99.3% (active).

Take `COc1ccc(C2=Nc3c(nc(OC)[nH]c3=O)NC(c3ccccc3)C2)cc1` (stereo unspecified): the growth inhibition in test [1] was 12.3%; in test [2] it was 10.2%; in test [3] it was -10.5%; in test [4], 7.55%; in test [5] it was -8.95%; in test [6] it was -21.8%.

Turning to `C/C=C(\C)c1cc(=O)c2c(C)cc3c(c2o1)C(OC)(OC(C)=O)c1c(O)c(C2CC(C)(N(C)C)C(OC(C)=O)C(C)O2)cc(C2CC(N(C)C)C(OC(C)=O)C(C)O2)c1C3=O` (stereo unspecified), the growth inhibition is -23.9% in test [1]; -28.3% in test [2]; -30.8% in test [3]; 0.5% in test [4]; -21.6% in test [5]; -4.8% in test [6].

Consider `CCCCCCN(CCCCCC)CC(O)c1cc(-c2ccc(Cl)cc2)nc2c(Cl)cccc12` (stereo unspecified), for which the growth inhibition in test [1] is -21.2%; in test [2], -8.05%; in test [3] it was 18.4%; in test [4], -0.35%; in test [5], -9.5%; in test [6] it was 19.9%.

Turning to `CCCCOc1ccc(Nc2cc(Cl)ccc2C(=O)O)cn1`, the growth inhibition was -29.2% and 48.1% in test [1]; -14.2% and 23.7% in test [2]; -25.6% and 44.4% in test [3]; -12.6% and 37.7% in test [4]; -36.1% and 35% in test [5]; -22.6% and 25.1% in test [6].

On to `Cc1ccc(S(=O)(=O)c2c3[nH]c4ccccc4nc3n3c2nc2ccccc23)cc1`, for which the growth inhibition in test [1] was -14.2%; in test [2] it was -45.5%; in test [3] it was -19.2%; in test [4] it was -87.3%; in test [5] it was -26.8%; in test [6] it was -14.3%.

For `Fc1ccccc1C1SCc2nc3cc4ccccc4cc3n21` (stereo unspecified), the growth inhibition is -33.6% in test [1]; -17.8% in test [2]; 0.95% in test [3]; -1.45% in test [4]; -0.95% in test [5]; 40% in test [6].

For `COc1ccc2c(c1)OC[C@@H]1c3cc(NC(=O)c4ccccc4)c(OCc4ccccc4)cc3N(S(=O)(=O)c3ccccc3)[C@H]21`, the growth inhibition in test [1] was -23.9%; in test [2], -13.9%; in test [3], -2.1%; in test [4] it was -2.5%; in test [5], -9%; in test [6], 9.4%.

As to `Cc1ccc(S(=O)(=O)NC(=O)NC(C)C(=O)O)cc1` (stereo unspecified), the growth inhibition in test [1] is -1.15%; in test [2], -5.65%; in test [3], -13.2%; in test [4] it was 0.2%; in test [5] it was 2.5%; in test [6], -7.65%.

With `CCc1ccc2c(c1)C(=O)c1ccccc1C2=O`, the growth inhibition was 4% in test [1]; 21.8% in test [2]; 11.1% in test [3]; -9.5% in test [4]; 25.7% in test [5]; 26.6% in test [6].

Take `CC(C)N(C(=S)S)C(C)C`: the growth inhibition in test [1] is 9.5%; in test [2] it was 4.95%; in test [3], 16.6%; in test [4] it was -0.65%; in test [5], -26.4%; in test [6], -19.2%.

For `CN(C)/C(N)=N\c1nc(O)cc(=O)[nH]1`, the growth inhibition is 6.7% in test [1]; -19.6% in test [2]; -0.05% in test [3]; -0.6% in test [4]; 10.7% in test [5]; 10.1% in test [6].

`COc1ccc(CC(C)NN)cc1` (stereo unspecified): the growth inhibition in test [1] is 93% (active); in test [2], 56.7%; in test [3], 50.2%; in test [4], 95.7% (active); in test [5], 99.2% (active); in test [6], 98.5% (active).
